For test [1], the target named is Bromodomain-containing protein 4 (Homo sapiens) (UniProt O60885). To be noted: Compound concentration 10.0 uM, Protein concentration 2.0 uM.
For test [2], the target named is T1, Transcription intermediary factor 1-alpha (Homo sapiens) (UniProt O15164).
T1 sequence (whole entry): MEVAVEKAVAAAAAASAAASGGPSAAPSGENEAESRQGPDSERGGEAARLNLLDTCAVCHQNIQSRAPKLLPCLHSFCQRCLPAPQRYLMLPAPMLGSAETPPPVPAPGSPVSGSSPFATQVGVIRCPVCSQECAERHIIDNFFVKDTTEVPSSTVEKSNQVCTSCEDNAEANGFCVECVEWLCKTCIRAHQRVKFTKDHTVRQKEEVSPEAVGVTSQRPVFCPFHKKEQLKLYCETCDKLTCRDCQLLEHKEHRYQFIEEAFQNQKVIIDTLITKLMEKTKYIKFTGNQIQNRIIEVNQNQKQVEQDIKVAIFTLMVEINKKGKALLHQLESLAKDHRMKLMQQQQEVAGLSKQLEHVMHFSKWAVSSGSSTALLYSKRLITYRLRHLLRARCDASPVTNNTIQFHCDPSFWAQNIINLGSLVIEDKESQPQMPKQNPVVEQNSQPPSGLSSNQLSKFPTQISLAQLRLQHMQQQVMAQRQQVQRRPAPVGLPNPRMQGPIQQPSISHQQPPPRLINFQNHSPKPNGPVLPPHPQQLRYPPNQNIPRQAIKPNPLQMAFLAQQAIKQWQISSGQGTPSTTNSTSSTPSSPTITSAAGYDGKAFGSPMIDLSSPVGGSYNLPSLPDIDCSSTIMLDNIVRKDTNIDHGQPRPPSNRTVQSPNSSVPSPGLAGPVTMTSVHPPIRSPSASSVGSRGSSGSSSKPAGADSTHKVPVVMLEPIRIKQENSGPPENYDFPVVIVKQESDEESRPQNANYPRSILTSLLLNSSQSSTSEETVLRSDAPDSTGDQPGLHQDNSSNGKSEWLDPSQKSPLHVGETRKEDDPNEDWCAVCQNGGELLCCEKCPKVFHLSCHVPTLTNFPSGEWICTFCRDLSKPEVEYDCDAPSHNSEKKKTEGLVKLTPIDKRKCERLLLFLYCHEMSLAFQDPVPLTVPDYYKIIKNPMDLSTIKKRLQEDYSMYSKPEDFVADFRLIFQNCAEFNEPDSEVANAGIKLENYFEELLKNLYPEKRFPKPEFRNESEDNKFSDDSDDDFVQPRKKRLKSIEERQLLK
To be noted: Compound concentration 10.0 uM, Protein concentration 2.0 uM.

The values that follow come from ChEMBL document CHEMBL4649984, “CBP30, a selective CBP/p300 bromodomain inhibitor, suppresses human Th17 responses” (Proc Natl Acad Sci U S A, 2015).

Values joined by “and” are separate entries in the source; they are usually repeats but may differ in a detail not shown here. Equal entries are not always repeated.

As a reminder, the ΔTm is the shift of the melting midpoint relative to a reference. Consider `COc1ccc(CCc2nc3cc(-c4c(C)noc4C)ccc3n2C[C@H](C)N2CCOCC2)cc1Cl`, for which the thermal shift (ΔTm) was 1.65 °C and 2.75 °C in test [1]; 0.88 °C in test [2].
